The list is not random: actives were taken first. Their share in the collection is about 11%.
HttQ103 aggreg: inhibitors of mutant huntingtin aggregate formation in PC12 cells | PC12 HttQ103-GFP aggregates, Acumen cytometry, 40 h | Potency, µM (highest dose often 46.1 µM), hits mostly inhibitors | hit rate 1.1% among 220,000 | AID 1688; further: nearly all actives have a fitted effect of over 60% in size
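Aggregates are detected as GFP objects 1–25 µm with signal 6 STDEV over background in lysates of induced PC12 cells. These carry Huntingtin exon 1 with 103 glutamines fused to GFP under an ecdysone promoter; compounds titrated.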
ALDH1A1 block: inhibitors of human aldehyde dehydrogenase 1A1; P00352; Purified ALDH1A1, NADH fluorescence, propionaldehyde substrate; Potency, µM (doses to about 75.3 µM), most hits filed as inhibitors; hit rate 7.3% among 220,000; active means well fitted inhibition curve with a large enough effect, not every such curve was filed as active; inconclusive means small, poorly fitted or top-dose-only effect, or another doubt; inactive means no such curve, though single readings can be large or run the other way
HTT ATP protect: protects HTT-Q103 PC12 cells, measured by ATP. PC12 HTT-Q103 induced, cytoprotection, ATP luminescence, 40 h. Potency, µM (titrated, usually from 56.4 µM), usual class: activators. hit rate 0.14% among 230,000; further: nearly all actives have a fitted effect of over 45% in size
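Rat PC12, Q103 Htt exon1-GFP fusion, ecdysone promoter; tebufenozide inducer 100 nM final; compound titration; qHTS, 1500 cells/well; ATPlite luminescent read.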
HPGD block: inhibitors of human 15-hydroxyprostaglandin dehydrogenase (HPGD). Potency, µM, usual class: inhibitors. P15428. hit rate 4.3% among 150,000. purified HPGD, NADH fluorescence kinetic, PGE2 substrate; active means well fitted inhibition curve with a large enough effect, not every such curve was filed as active; inconclusive means small, poorly fitted or top-dose-only effect, or another doubt; inactive means no such curve, though single readings can be large or run the other way
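NADH formation kinetics: reaction with 30 uM PGE2 and 1 mM NAD+ (final), 20 nM enzyme, Tris-HCl pH 8 with Tween 20, after 15 min compound preincubation at room temperature. Fluorescence change, last versus first of five reads.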
CBFb RUNX1 block: CBF-beta/RUNX1 interaction disruption | Q01196+Q13951 | AlphaScreen CBFb-His/RUNX1-biotin binding, biochemical | Potency, µM (titrated, usually from 59.8 µM), most hits filed as inhibitors | 230,000 tested, under 10 active
Target sequence (Q01196 whole entry, looked up): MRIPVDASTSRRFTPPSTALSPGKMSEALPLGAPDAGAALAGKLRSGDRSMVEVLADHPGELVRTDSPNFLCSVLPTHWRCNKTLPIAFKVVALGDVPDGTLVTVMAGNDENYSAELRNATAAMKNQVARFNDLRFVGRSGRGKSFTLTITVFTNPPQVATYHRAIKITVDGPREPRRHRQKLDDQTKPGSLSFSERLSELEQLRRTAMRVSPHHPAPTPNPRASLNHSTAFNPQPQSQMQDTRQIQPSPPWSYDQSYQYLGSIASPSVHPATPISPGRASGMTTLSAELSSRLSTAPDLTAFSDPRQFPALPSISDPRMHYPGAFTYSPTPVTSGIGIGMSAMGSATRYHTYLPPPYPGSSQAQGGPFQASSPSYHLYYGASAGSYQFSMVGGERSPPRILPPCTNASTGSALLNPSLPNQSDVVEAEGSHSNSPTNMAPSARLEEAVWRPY
Target sequence (Q13951 whole entry, looked up): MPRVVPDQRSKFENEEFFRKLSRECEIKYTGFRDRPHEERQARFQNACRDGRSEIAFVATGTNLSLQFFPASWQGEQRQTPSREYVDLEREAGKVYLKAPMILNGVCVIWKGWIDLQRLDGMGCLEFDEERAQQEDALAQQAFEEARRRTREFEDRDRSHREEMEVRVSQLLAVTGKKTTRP
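Compounds were screened at multiple concentrations against a preformed CBF-beta(His)/RUNX1(biotin) complex (30 nM of each) for 15 min at room temperature, followed by 90 min with nickel and streptavidin beads and AlphaScreen reading.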
PNC inhibitor: perinucleolar compartment assembly inhibition. activity change (PNC), negative = inhibition, % at 10 µM. PC3M PTB-GFP, PNC prevalence imaging, 16 h; active compounds read low. AID 2417. hit rate 3.1% among 140,000;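 active means readout at or below -70, meaning at least 70% loss of cells showing the perinucleolar compartment, a nuclear body marking cancer cells; inconclusive means readout between -30 and a set limit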
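Read-out is percentage of cells bearing a perinucleolar compartment, from automated 20x imaging of fixed, Hoechst-stained PC3M PTB-GFP cells. Cells were seeded 4 h, then exposed 16 h to compound (23 nl of library stock) in duplicate plates.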
Of the large screens only hits and unclear results are named; the others gave an inactive call. Unless noted, the call rests on the fitted dose curve; in most records, active means well fitted curve in the direction sought with a large enough effect; inconclusive means small, poorly fitted or top-dose-only effect, or another doubt; inactive means no such curve, though single readings can be large; an effect the other way counts as inactive or inconclusive.

CCCCN(CCCC)c1ncnc2nc[nH]c12	HttQ103 aggreg inconclusive (no result: HPGD block, PNC inhibitor)
Cc1ccc(S(=O)(=O)/N=C(\CN2CCOCC2)N2CCCC2)cc1	PNC inhibitor inconclusive
FC(F)(F)c1cc(-c2ccco2)nc(NCc2cccs2)n1	ALDH1A1 block 8.9µM
CCN(CC)CCN(Cc1cc2cc3c(cc2[nH]c1=O)OCCO3)C(=O)NC1CCCCC1	ALDH1A1 block inconclusive, HPGD block inconclusive, PNC inhibitor inconclusive
O=C(CSC(=S)N1CCOCC1)Nc1nc(=O)c2ccccc2s1	ALDH1A1 block 6.3µM
O=C1CCCCC2CCCCN12 (centres undefined)	none (no result: HttQ103 aggreg, HTT ATP protect, PNC inhibitor)
CCO/C(=C/c1sc2ccc(OC)cc2[n+]1CCCS(=O)(=O)[O-])CC	none
CCOC(=O)C1(C)C=C(Nc2ccc(NC(C)=O)cc2)C(=O)N1c1ccc(NC(C)=O)cc1 (centres undefined)	none (no result: ALDH1A1 block, HPGD block, PNC inhibitor)
CCOc1cc(C(=O)NCCN2CCOCC2)cc(OCC)c1OCC	PNC inhibitor -100
CCOc1cc(/C=N/NC(N)=O)cc(Br)c1OCc1ccccc1F	PNC inhibitor -92
O=C(O)CCn1nnc(-c2cccs2)n1	PNC inhibitor -104.8
O=C(CC1SC(=Nc2ccccc2)N(CCc2ccccn2)C1=O)Nc1ccc(F)cc1 (centres undefined)	PNC inhibitor inconclusive
O=S(=O)(CCOc1ccccc1)c1nc2ccccc2[nH]1	ALDH1A1 block 6.31µM
COc1ncc2nc(-c3cc(F)cc(F)c3)c(=O)n(CCC#N)c2n1	ALDH1A1 block inconclusive, HPGD block inconclusive (no result: HttQ103 aggreg, CBFb RUNX1 block, PNC inhibitor)
Cc1cccc(/C(N)=N/OC(=O)C23CC4CC(CC(C4)C2)C3)c1	PNC inhibitor -113.8 (no result: HTT ATP protect)
CCOC(=O)C(C(=O)OCC)C1N=C(N)N=C2Oc3ccccc3N21 (centres undefined)	HttQ103 aggreg 3.2µM, ALDH1A1 block inconclusive, HPGD block inconclusive, PNC inhibitor inconclusive
CC(N)CN (centres undefined)	ALDH1A1 block inconclusive (no result: HttQ103 aggreg, PNC inhibitor)
N#C/C(=C\c1ccc(-c2ccc(Br)cc2)o1)C(=O)NCCc1c[nH]c2ccccc12	none
c1csc(-c2noc(CN3CCc4sccc4C3)n2)c1	ALDH1A1 block 20µM (no result: HPGD block, PNC inhibitor)
COC(=O)[C@H](Cc1ccccc1)NC(=O)C/C=C\[C@@H](C)[C@@H](CO)OC	ALDH1A1 block inconclusive (no result: HttQ103 aggreg, HPGD block, PNC inhibitor)
N#CC1=C(N)SC(N)=C(C#N)C1CCc1ccccc1	HttQ103 aggreg inconclusive, ALDH1A1 block inconclusive, HPGD block 14µM
CCCCNC(=O)c1ccc(Cc2nc3ccccc3[nH]2)cc1	none (no result: HttQ103 aggreg, HTT ATP protect, CBFb RUNX1 block, PNC inhibitor)
Cc1ccc(C2=NC(C)(C)N=C2SCC(=O)Nc2ccc(Cl)cc2)cc1	ALDH1A1 block 22µM
COC(=O)c1c(NC(=O)c2ccc(C)o2)sc2c1CCCCC2	ALDH1A1 block inconclusive, HPGD block inconclusive, CBFb RUNX1 block inconclusive
Nc1c(C(=O)O)sc2nc(-c3ccccc3)cc(-c3ccc(F)cc3)c12	none (no result: ALDH1A1 block, HPGD block, PNC inhibitor)
Cc1cccc2cc(C(c3nnnn3C3CCCC3)N3CCOCC3)c(=O)[nH]c12 (centres undefined)	ALDH1A1 block inconclusive
CCCCCCC1CC(CCc2nc(=S)[nH][nH]2)C(=O)O1 (centres undefined)	ALDH1A1 block inconclusive, HPGD block 16µM, PNC inhibitor inconclusive
O=C1c2ccccc2NC(c2ccc(-c3ccc(Br)cc3)o2)N1O (centres undefined)	HttQ103 aggreg inconclusive
C/C=C/c1ccc(OCCOc2ccc(C=O)cc2)c(OC)c1	ALDH1A1 block inconclusive, HPGD block 25µM
Cc1ccc(-n2c(N)c(C(N)=O)sc2=S)c(C)c1	none (no result: HPGD block)
COc1cc(C=O)ccc1OCCOCCOc1c(C)cc(Cl)cc1Cl	ALDH1A1 block inconclusive, HPGD block inconclusive (no result: CBFb RUNX1 block)
c1ccc2c(c1)oc1c(Nc3ccc(CN4CCOCC4)cc3)ncnc12	ALDH1A1 block 20µM
COc1ccc(N2C(=O)C3C4C=CC(C4)C3C2=O)c([N+](=O)[O-])c1 (centres undefined)	none (no result: HPGD block, PNC inhibitor)
CCCCc1ccc(NC(=S)NCc2ccc(OC)cc2)cc1	HttQ103 aggreg inconclusive (no result: HPGD block, PNC inhibitor)
Cc1ccc(NC(=O)C2CCN(S(=O)(=O)c3c(C)[nH]c(=O)[nH]c3=O)CC2)cc1	PNC inhibitor -97.8
Cc1ccc(-c2ccc(/C=N/N3C(=O)C4C5C=CC(C6CC56)C4C3=O)o2)c([N+](=O)[O-])c1 (centres undefined)	ALDH1A1 block inconclusive, HPGD block 13µM
COc1cc2nc(N3CC=[N+](C(=O)c4ccco4)CC3)nc(N)c2cc1OC	none (no result: HttQ103 aggreg, ALDH1A1 block, HPGD block, CBFb RUNX1 block, PNC inhibitor)
S=c1[nH]nc(C2CCCCC2)n1/N=C/C=C/c1ccccc1	HPGD block 17.8µM
CCOc1ccccc1-n1c(=S)sc2c(=O)n(-c3ccc(C)cc3)c(=S)[nH]c21	ALDH1A1 block 7.94µM (no result: HPGD block, PNC inhibitor)
COc1ccc(C2=CC(=O)CC(c3ccccc3)C2)cc1 (centres undefined)	ALDH1A1 block inconclusive (no result: HPGD block, PNC inhibitor)
Oc1ccccc1CNc1cnc2ccccc2c1	HttQ103 aggreg 35µM, ALDH1A1 block inconclusive, HPGD block inconclusive
COC(=O)C1=C(C)N(CCc2ccc(OC)c(OC)c2)C(=O)/C1=C\c1ccc(O)cc1	HttQ103 aggreg inconclusive, ALDH1A1 block 25.1µM, PNC inhibitor -116.4
O=C1c2ccc(Oc3ccc4c(c3)C(=O)N(CCCO)C4=O)cc2C(=O)N1CCCO	HttQ103 aggreg 5.6µM, ALDH1A1 block inconclusive
CC(NC(=O)/C(C#N)=C/c1ccc(Cl)c([N+](=O)[O-])c1)c1ccccc1 (centres undefined)	PNC inhibitor -100
CCn1c(=O)c(=O)n(CC)c2cc(S(=O)(=O)Nc3cccc(OC)c3)ccc21	ALDH1A1 block 13µM
Cc1cc2cc(C(c3nnnn3C3CCCC3)N(Cc3cccnc3)Cc3ccco3)c(=O)[nH]c2cc1C (centres undefined)	ALDH1A1 block 14.1µM, HPGD block inconclusive
COc1ccc(C(=O)N2CCC3(CC2)CN(C(=O)Nc2cccc(C#N)c2)C3)cc1	none (no result: HttQ103 aggreg, CBFb RUNX1 block, PNC inhibitor)
Cc1nn(-c2cccc(C(F)(F)F)c2)c(Cl)c1/C=N/Nc1cccc(C(=O)O)c1	none (no result: HTT ATP protect)
Nc1nc(NC(=O)c2ccco2)nn1-c1ccccc1	PNC inhibitor -90
Cc1sc2nc(SCC(=O)N3CCOCC3)[nH]c(=O)c2c1C	HPGD block 16µM
O=C(Nc1sc2c(c1C(=O)c1ccccc1)CCCC2)c1cccnc1	ALDH1A1 block inconclusive
COc1ccc(OC)c(S(=O)(=O)N2CCC(C(=O)N3CCOCC3)CC2)c1	none (no result: HPGD block, PNC inhibitor)
CCOc1ccccc1NC(=S)/C(=C(\[O-])c1ccc2c(c1)OCCO2)[n+]1ccc(CC)cc1	ALDH1A1 block 20µM, HPGD block inconclusive
CC(C)(C)c1cc[n+](/C(C(=S)Nc2ccccc2F)=C(/[O-])c2ccc3c(c2)OCCO3)cc1	ALDH1A1 block 14µM (no result: HPGD block, PNC inhibitor)
CC(N=Cc1c(O)c2ccccc2oc1=O)C(=O)O (centres undefined)	ALDH1A1 block inconclusive (no result: HPGD block, PNC inhibitor)
COc1ccc(-c2cc(C3C4C=CCCC4(C)C(=O)N3Cc3ccccc3)ccc2F)cc1OC (centres undefined)	none (no result: HttQ103 aggreg, ALDH1A1 block, HTT ATP protect, HPGD block, PNC inhibitor)
S=C(Cc1cccnc1)N1CCOCC1	ALDH1A1 block 13µM, HPGD block 22µM
Cc1ccc(NC(=S)Nc2cc(C(=O)O)ccc2N2CC3CC(C2)c2cccc(=O)n2C3)cc1C (centres undefined)	ALDH1A1 block 28.2µM (no result: HPGD block, PNC inhibitor)

Screening data from PubChem BioAssay.
